# A selection: hits, their analogues and other compounds. The true share with any hit is near 1.6%.
# N-glyco inh: blocks N-linked glycosylation in D54 reporter cells; reporter increase, % at 12.5 µM; 360,000 tested, 0.23% active; D54 ERlucT glycosylation luciferase reporter, 24 h; percent of 100 nM tunicamycin response;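 active = mean luciferase reporter signal, scaled so untreated is 0 and the glycosylation-blocking control 100, at or above a set limit in every replicate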;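 note: luciferase carries N-glycosylation sites so blocking glycosylation raises the light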
# Vif imaging: HIV Vif inhibition; HEK293T cells, Vif self-association by quenched fluorescence, imaging, 24 h; inhibition, % at 7.49 µM; 340,000 tested, 0.35% active; AID 602346; in the data active = inhibition above about 50%, passing the limit was not always enough
# Myeloid diff 2: promotes myeloid progenitor differentiation; ER-HoxA9 myeloid progenitors, lysozyme-GFP differentiation, flow cytometry; calls only at 10 µM; 360,000 tested, 1% active; AID 624256;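 active = normalized GFP-positive differentiation at or above the plate's own cutoff, the solvent-only control mean plus 3 SD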;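 note: cells exposed to compound for four days before flow analysis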
# ABCB6 inh MLPCN: blocks the human ABCB6 transporter. 360,000 tested, 0.19% active. fluorescence ratio to DMSO, % at 10 µM. K562-ABCB6 porphyrin accumulation, flow cytometry, 1 h; active compounds read low;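 active = fluorescence ratio to DMSO below 75%, the collection mean minus 3 SD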;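 note: signal is porphyrin accumulated inside mitochondria; lower ratio means ABCB6 inhibition with less porphyrin fluorescence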
# Target sequence (Q9NP58 whole entry, looked up): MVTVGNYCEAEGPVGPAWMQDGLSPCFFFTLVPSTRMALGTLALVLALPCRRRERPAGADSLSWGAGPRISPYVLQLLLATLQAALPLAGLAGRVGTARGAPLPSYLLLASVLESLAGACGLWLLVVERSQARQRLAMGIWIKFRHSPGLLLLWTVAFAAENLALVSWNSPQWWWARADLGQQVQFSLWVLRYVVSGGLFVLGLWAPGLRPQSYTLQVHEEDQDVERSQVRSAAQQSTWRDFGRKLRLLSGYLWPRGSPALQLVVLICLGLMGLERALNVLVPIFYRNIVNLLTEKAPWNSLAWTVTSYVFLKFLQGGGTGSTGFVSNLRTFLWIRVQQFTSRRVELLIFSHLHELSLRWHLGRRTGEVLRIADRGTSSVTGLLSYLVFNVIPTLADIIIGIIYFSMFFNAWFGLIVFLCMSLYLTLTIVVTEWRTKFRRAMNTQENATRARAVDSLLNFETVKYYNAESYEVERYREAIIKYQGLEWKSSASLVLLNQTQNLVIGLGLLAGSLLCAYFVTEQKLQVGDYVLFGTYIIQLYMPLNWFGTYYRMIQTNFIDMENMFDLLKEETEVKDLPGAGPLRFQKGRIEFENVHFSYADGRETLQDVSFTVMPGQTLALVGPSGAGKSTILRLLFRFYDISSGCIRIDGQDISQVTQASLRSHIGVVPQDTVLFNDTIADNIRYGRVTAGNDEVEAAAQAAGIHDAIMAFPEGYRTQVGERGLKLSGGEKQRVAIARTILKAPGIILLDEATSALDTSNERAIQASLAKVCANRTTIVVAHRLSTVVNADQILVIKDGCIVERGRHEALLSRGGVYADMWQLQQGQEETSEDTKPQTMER
# RAD54 branch: inhibitors of human RAD54 branch migration; RAD54 Holliday junction branch migration, FAM/BHQ fluorescence; 360,000 tested, 0.14% active; AID 602329; Q92698; inhibition, % at 10.4 µM;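 active = mean normalized replicate activity at least 40 and at least half of replicates scoring 40 or more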;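 note: inhibitors cause a drop in the FAM fluorescence signal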
# Myeloid diff CP1: promotes myeloid progenitor differentiation; shares compounds with Myeloid diff 2; ER-HoxA9 myeloid progenitors, GFP/Mac1 double-positive flow; calls only; 2,300 tested, 2% active; AID 651706;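 active = share of green or green-and-red cells above 9 and 9% in run 1 or 4 and 3% in run 2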
# GFP autofluor: compound fluorescence in myeloid differentiation counter-screen; ER-HoxA9 myeloid progenitors, no estrogen, GFP autofluorescence flow cytometry; vehicle wells 0%, positive control 100%; fluorescence response, % (concentration not given with the values); AID 651707; shares compounds with Myeloid diff 2; 2,300 tested, 7.4% active;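 active = over 5% cells positive for green fluorescent reporter, or over 2% positive for both it and APC stain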
# Hits are given with their value; - = inactive; . = no result shown; + = active, no number.
SMILES,N-glyco inh,Vif imaging,Myeloid diff 2,ABCB6 inh MLPCN,RAD54 branch,Myeloid diff CP1,GFP autofluor
CCC(=Nc1ccccc1O)C1=C(O)CC(c2ccccc2)CC1=O (stereo unspecified),-,-,-,-,-,-,6.6
CCCNC(=O)NC(=O)CSc1nc2ccccc2n1CC(C)C,-,-,-,-,-,-,-
O=C(Nc1ccncc1)c1cccc(S(=O)(=O)N2CCN(c3ccc(F)cc3)CC2)c1,-,-,-,-,-,-,-
COc1cccc(-c2cnc3c(c2)C(=O)N([C@H](C)CO)C[C@@H](C)[C@H](CN(C)Cc2ccc(C(=O)O)cc2)O3)c1,.,.,.,.,-,.,.
CCC(=O)N1C[C@@H](C)[C@H](OC)CN(C)C(=O)c2ccc(NC(=O)c3cnccn3)cc2OC[C@H]1C,.,.,.,.,-,.,.
COc1ccc2c(c1OC)CN1CCc3cc4c(cc3[C@@H]1[C@@H]2O)OCO4,-,-,+,-,-,-,-
CC(C)c1ccc(/C=C(\c2nc3ccccc3[nH]2)S(=O)(=O)c2ccccc2)cc1,-,-,+,-,.,-,-
CCC1(c2ccc(F)cc2)NC(=O)N(CC(=O)N2CCN(S(=O)(=O)c3ccc(C)cc3C)CC2)C1=O (stereo unspecified),-,-,+,-,-,-,-
Cc1ccc(S(=O)(=O)N[C@@H]2C=C[C@H](CC(=O)N3CCc4ccccc4C3)O[C@@H]2CO)cc1,.,.,.,.,-,.,.
Cc1ccc(-c2nn3c(C)nnc3s2)cc1NC(=O)CSc1ccc(Cl)cc1,-,-,+,-,-,+,-
Cc1ccccc1-c1nnc(SCC(=O)NC2CCCC2)o1,-,-,-,-,-,.,.
N#C/C(=C/c1ccc(-c2ccc([N+](=O)[O-])cc2)o1)c1nnc(N2CCOCC2)n1-c1ccccc1,-,-,+,-,.,-,-
Cn1c(=O)oc2cc(S(=O)(=O)N3CCC(C(=O)N4CCN(c5ccccc5)CC4)CC3)ccc21,-,-,-,-,-,.,.
C[C@H](CO)N1C[C@H](C)[C@H](CN(C)CC2CC2)Oc2ccc(NC(=O)CCCCCC(=O)Nc3ccccc3N)cc2CC1=O,.,.,.,.,-,.,.
C[C@H]1CN([C@@H](C)CO)C(=O)Cc2cc(NS(=O)(=O)c3cccs3)ccc2O[C@@H]1CN(C)Cc1ccc2c(c1)OCO2,.,.,.,.,-,.,.
C[C@@H]1CN([C@H](C)CO)C(=O)Cc2cc(NC(=O)C3CC3)ccc2O[C@H]1CN(C)C(=O)Nc1ccc(F)cc1,.,.,.,.,-,.,.
COc1cccc(Cn2nnc(C(=O)Nc3cc(C)ccc3OC)c2N)c1,-,-,+,-,-,-,88
CC1C(=O)N(Cc2cn(CCC3OCCCO3)nn2)CCS(=O)(=O)N1Cc1ccc(-c2ccccc2)cc1 (stereo unspecified),-,-,+,-,-,-,-
Cc1ccc(S(=O)(=O)N2[C@@H](c3ccc4c(c3)OCO4)C(C(=O)O)=C[C@H]2CC2CCCC2)cc1,-,.,+,-,-,-,-
COC(=O)c1ccc(Nc2cc(C)nc3ccc(C)cc23)cc1,-,-,+,-,.,-,-
CCCC#Cc1ccc2c(c1)O[C@@H](CN(C)Cc1ccncc1)[C@H](C)CN([C@@H](C)CO)S2(=O)=O,.,.,.,.,-,.,.
Clc1cccc(-c2cc3nc4c(c(NCc5ccco5)n3n2)CCCC4)c1,-,-,+,-,-,-,-
Cc1ccc(C(=O)C2CCN(S(=O)(=O)c3c(C)noc3C)CC2)cc1,-,-,-,-,-,.,.
CN=C1SC(CC(=O)Nc2cccc(C(F)(F)F)c2)C(=O)N1C (stereo unspecified),-,-,-,-,-,-,-
CCCN1[C@H](C(=O)OC)[C@@H](CO)[C@@H]2Cn3c(ccc(C4=CCCC4)c3=O)[C@@H]21,.,.,.,.,-,.,.
SMILES,N-glyco inh,Vif imaging,Myeloid diff 2,ABCB6 inh MLPCN,RAD54 branch,Myeloid diff CP1,GFP autofluor
CN(C)Cc1cc2ccccc2c2c1COC2,-,-,-,-,-,.,.
CCNC(=O)[C@@H]1[C@@H](CO)[C@@H]2Cn3c(ccc(-c4cccnc4)c3=O)[C@@H]2N1Cc1ccc2c(c1)OCO2,.,.,.,.,-,.,.
C[C@@H]1CCCCO[C@H](CN(C)Cc2ccncc2)[C@@H](C)CN([C@@H](C)CO)C(=O)c2cc(NC(=O)Nc3ccccc3)ccc2O1,.,.,.,.,-,.,.
CN1C(C(=O)Nc2ccc(OC(F)(F)F)cc2)=CC(c2cccs2)=NS1(=O)=O,-,-,-,-,-,.,.
CSc1ccccc1NC(=O)Nc1ccc(Cl)cc1,-,-,-,-,.,-,-
COc1ccc(CC(=O)NC2CCN(CC(=O)N3CCCc4ccccc43)CC2)cc1OC,-,-,-,-,-,-,-
CC(C)C/C=C1\CCc2c([nH]c3ccccc23)C1=O,-,-,-,-,-,.,.
COc1cccc(S(=O)(=O)Nc2ccc3c(c2)[C@H]2C[C@@H](CC(=O)NCc4ccccc4F)O[C@@H](CO)[C@H]2O3)c1,.,.,.,.,-,.,.
O=[N+]([O-])c1ccc(/C=N/Nc2ccc3ccccc3c2)o1,-,-,+,-,-,-,8.1
CN1C(=O)c2cc(NC(=O)c3cccs3)ccc2OC[C@H]2O[C@@H](CC(=O)NCC(F)(F)F)CC[C@@H]21,.,.,.,.,-,.,.
COCCNC(=O)C[C@@H]1CC[C@@H](NC(=O)NC2CCCC2)[C@@H](CO)O1,.,.,.,.,-,.,.
O=C(O)c1ccccc1N/N=C/c1c(Sc2nnnn2-c2ccccc2)nc2ccccn2c1=O,-,-,+,-,.,+,-
C[C@@H]1CN([C@@H](C)CO)C(=O)c2cc(NC(=O)NC3CCCCC3)ccc2O[C@@H](C)CCCCO[C@H]1CN(C)Cc1ccc(C(F)(F)F)cc1,.,.,.,.,-,.,.
O=C(CC1SCCNC1=O)Nc1cccc(Cl)c1 (stereo unspecified),-,-,-,-,-,.,.
Cc1cc(C(F)(F)F)nc(SCC(=O)c2cccc([N+](=O)[O-])c2)n1,-,-,-,-,-,-,-
Cc1cccc(N2CCN(C(=O)C3CCN(S(=O)(=O)N4CCOCC4)CC3)CC2C)c1 (stereo unspecified),-,-,+,-,.,-,-
C/C=C/c1cnc2c(c1)C(=O)N([C@@H](C)CO)C[C@H](C)[C@@H](CN(C)C(=O)CN1CCOCC1)O2,.,.,.,.,-,.,.
Brc1cccc(-c2nc3c4ccccc4ccn3c2Cc2ccccc2)c1,-,.,-,-,-,.,.
C[C@H](O)C#Cc1ccc2c(c1)O[C@@H](CN(C)CC1CCCC1)[C@H](C)CN([C@H](C)CO)S2(=O)=O,.,.,.,.,-,.,.
O=c1oc(-c2cccs2)nc2c1cnn2-c1ccccc1,-,-,-,-,.,-,-
O=c1sc(Nc2ccccc2)nc2ccsc12,-,-,-,-,-,.,.
CC(C)N(Cc1cc2ccccc2[nH]c1=O)C(=O)C1CCCCC1,-,-,-,-,.,-,-

# Bioassay records: PubChem, several laboratories
